# Measured values: PubChem BioAssay (NCI)
# About 79,000 compounds went through this panel and 15% of them were active in at least one assay; those are over-represented in the sample as a whole. A number with no mark means an inactive call. Activity calls are given as the source filed them. Rule as the data show it: active = growth inhibition above about 70%; inactive = the rest.
# What was measured:
# [1] = NCI Yeast Anticancer Drug Screen. Data for the rad50 strain (AID 155);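 also: 0% = growth of vehicle-only cultures of the same strain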; conditions: S. cerevisiae rad50 strain growth inhibition; at 50.0 µM; stronger effect = higher value
# Procedure, shortened: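 DNA repair mutant yeast, compound exposure, growth read-out; inhibition is taken relative to vehicle.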
# [2] = NCI Yeast Anticancer Drug Screen. Data for the mec2-1 strain (AID 157); conditions: S. cerevisiae mec2-1 strain, at 50.0 µM, stronger effect = higher value
# Procedure, shortened: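 Using mec2-1 yeast: add compound, measure growth, express inhibition versus vehicle-treated cultures.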
# [3] = NCI Yeast Anticancer Drug Screen. Data for the sgs1 mgt1 strain (AID 161);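 also: 0% = growth of cultures given vehicle only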; conditions: S. cerevisiae sgs1 mgt1 strain, at 50.0 µM, stronger effect = higher value
# Procedure, shortened: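 This yeast growth screen uses a strain with defined DNA-repair lesions; compound-treated growth is compared with vehicle-treated growth.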
# [4] = NCI Yeast Anticancer Drug Screen. Data for the cln2 rad14 strain (AID 165);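 also: 0% = growth equal to vehicle treated cultures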; conditions: S. cerevisiae cln2 rad14 strain, at 50.0 µM, stronger effect = higher value
# Procedure, shortened: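 Yeast strain cln2 rad14, bearing defects in cell cycle control and DNA repair, serves as the test system; values reflect growth inhibition compared with vehicle.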
# [5] = NCI Yeast Anticancer Drug Screen. Data for the bub3 strain (AID 167); conditions: S. cerevisiae bub3 mutant strain, at 50.0 µM, stronger effect = higher value
# Procedure, shortened: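 In this screen, a yeast mutant lacking normal mitotic checkpoint function is challenged with compound. Relative growth versus vehicle gives the inhibition value.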
# [6] = NCI Yeast Anticancer Drug Screen. Data for the mlh1 rad18 strain (AID 175); conditions: S. cerevisiae mlh1 rad18 strain growth inhibition; at 50.0 µM; stronger effect = higher value
# Procedure, shortened: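 Steps: expose repair-defective yeast to compound; measure growth; express inhibition against vehicle-treated controls.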
SMILES,growth inhibition [1] [%],growth inhibition [2] [%],growth inhibition [3],growth inhibition [4] [%],growth inhibition [5] [%],growth inhibition [6]
NC(=O)CCCc1ccc2oc3ccccc3c2c1,13.4,-4.05,9.05%,6.55,22.8,35.4%
CC(=O)c1ccc(N2C(=O)CC(NC3CCCCC3)C2=O)cc1 (stereo not given),-7.4,7.1,9.45%,-2.15,1.65,-17.4%
Cc1cccc(-c2cc3cccnc3nc2NN=O)c1C,64.8,68,75.7% (active),39.3,67.1,76.5% (active)
CC1(C)OC2OC(CNC(=O)c3ccccc3)C(O)C2O1 (stereo not given),-9.05,-4.4,3.05%,-3.1,-10.3,-18.8%
COc1cc2ccc3c4cc(OC)c(OC(C)C)cc4cnc3c2cc1OC,-48.9,-15.3,-0.9%,29.6,-10.5,-4.45%
COC1C(/C=[N+](\C)[O-])OC2OC(C)(C)OC21 (stereo not given),10.2,-9.5,-12.8%,-26.1,17.6,12.8%
Brc1cc(Br)c2c(c1)CN(C1CCCCC1)CO2 (tested in a mixture with another compound),-0.15,3.85,-0.4%,-18.9,-1.6,-7.45%
CCC/C=N/NC(=O)CCCCCCCCCCCCCCCCC,7.35,7.95,16.9%,-8.2,7.7,14.3%
CCC(C)C1(C)OC1C(=O)OC (stereo not given),-2.7,-31.6,-42.4%,22.1,-41,4.55%
FC(F)(F)c1cccc(C2SCc3nc4ccccc4n32)c1 (stereo not given),-16.4,6.6,7.1%,0.45,23.9,21.7%
COc1ccc(NC(=O)CSc2cc(Cl)ccc2Cl)cc1,10.7,7.15,32.1%,18.9,21.6,27.9%
Cc1ccc(S(=O)(=O)N/N=C2/C(=O)N(c3ccc(Cl)cc3C)C(=O)C(=O)C2c2nc3ccccc3s2)cc1 (stereo not given),0.85,20.7,1.85%,7.5,-2.1,11.2%
Nn1c(SSSSc2nnc(-c3ccccc3)n2N)nnc1-c1ccccc1,-12.8,3.85,-27.2%,-19.7,14.6,4%
CCOc1c(N=Nc2ccc(Cl)cc2Cl)c(C)nn1C(N)=S,-16.2,0.15,11.1%,-43.8,-24.2,17.5%
C=CCNCC(O)C(F)(F)C(F)(F)C(F)(F)C(F)(F)C(F)(F)C(F)(F)F (stereo not given),22.5,28.9,32.1%,-6.9,7.55,27.6%
c1ccc(C2OCCO2)c(OCCOc2cc(OCCOc3ccccc3C3OCCO3)c(OCCOc3ccccc3C3OCCO3)cc2OCCOc2ccccc2C2OCCO2)c1,-7.6,-18.9,-9.9%,0.3,-4.3,12.3%
C1=C(c2ccccc2)C(OC2Oc3ccccc3C=C2c2ccccc2)Oc2ccccc21 (stereo not given),23.1,-2.15,6.35%,11.9,22.2,-3.65%
COC(=O)/C=C/c1cc(=O)n2c(nc3ccccc32)s1,-11.1,-20.1,-13.2%,-35.2,-41.5,-12.2%
N#Cc1ccccc1NC(=O)C(=O)C(C(=O)c1ccccc1F)C1OC(=O)c2ccccc21 (stereo not given),-1.1,-10.8,-5.25%,-5.5,-16.2,-2.4%
Cc1c(C)c(C)c(S(=O)(=O)NCCCNS(=O)(=O)c2c(C)c(C)c(C)c(C)c2C)c(C)c1C,3.85,-28.7,-7.2%,7.7,-4.95,-1.1%
